This note sets out measurements from PubChem BioAssay (Tox21).

SMILES strings stand for the structures. Results filed as inconclusive are left out. Unmarked numbers belong to inactive results. The source made the active and inactive calls. The call rests on the fitted dose curve; in most records, active means well fitted curve in the direction sought with a large enough effect in the repeat runs; inconclusive means weak or mixed curves; inactive means no such curve, though single readings can be large; an effect the other way counts as inactive or inconclusive.
Further: nearly all actives have a fitted effect of over 50% in size.
On the % scale 0 is the no-effect control and ±100 the full control effect; potency means the concentration at half of the fitted maximal effect.

One experiment in a line: qHTS RealTime-Glo MT Cell Viability Assay in HepG2 cells - 24 hour (AID 1224867). The settings on record: RealTime-Glo luminescence; series mostly up to 76.8 µM; activity change, negative = cytotoxicity: at the top concentration. A digest of the protocol: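 HepG2 cells were seeded at 600 cells/well together with NanoLuc luciferase and a cell-permeant prosubstrate, preincubated 5 h at 37 C/5% CO2, then pin-dosed with compounds in DMSO. Nonlytic luminescence from viable cells was read at each time point.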
For orientation: In qHTS, concentration-response curves come from the screen itself.
As for `O=C(/C=C/c1ccc(O)c(O)c1)O[C@@H]1C[C@@](OC(=O)/C=C/c2ccc(O)c(O)c2)(C(=O)O)C[C@@H](O)[C@@H]1O`, the “activity change, negative = cytotoxicity” value was 2.67% [at 35.3 µM]. Same read-out and setting: the same measure for `CC(C)(c1ccccc1)c1ccccc1`: 1.09%.

On to `Cc1cccc(O)c1N`, for which the “activity change, negative = cytotoxicity” value was -1.11%. Still for that read-out and setting: as for `CC1(C)S[C@@H]2[C@H](NC(=O)C(c3ccccc3)S(=O)(=O)O)C(=O)N2[C@H]1C(=O)O` (stereo partly specified), the figure is 1.69% [at 35.3 µM]; as for `CC[C@]1(O)C[C@H]2CN(CCc3c([nH]c4ccccc34)[C@@](C(=O)OC)(c3cc4c(cc3OC)N(C=O)[C@H]3[C@@](O)(C(=O)OC)[C@H](OC(C)=O)[C@]5(CC)C=CCN6CC[C@]43[C@@H]65)C2)C1`, -21.5% [at 35.3 µM]; as for `CC(=O)Nc1ccc(C)cc1C`, 3.69%. Same read-out and setting: the same measure for `NC(=O)c1ccncc1`: -1.66%; for `O=C(Cn1ccnc1[N+](=O)[O-])NCCO`: 1.68% [at 35.3 µM]; for `CC1CC(C)C(=O)C1=O` (stereo unspecified): 0.231%.

For `CC(=O)c1cc2ccccc2s1`, the “activity change, negative = cytotoxicity” value is 1.34% [at 35.3 µM].

With `Cc1cscn1`, the “activity change, negative = cytotoxicity” value was 3.64%. Take `OCCN1CCN(CCCN2c3ccccc3Sc3ccc(Cl)cc32)CC1`: the Potency was 23.9 µM (active). Take `Clc1cc(Cl)nc(Cl)n1`: the “activity change, negative = cytotoxicity” value was 1.13%. The same measure, in the same setting: the same measure for `Brc1cc(Br)c(Oc2cc(Br)c(Br)cc2Br)cc1Br`: -0.377% [at 35.3 µM]; for `CCCCCC[C@@H](O)C/C=C\CCCCCCCC(=O)O`: 2.21%; for `OC1(c2ccccc2)CCNCC1`: 2.81% [at 35.3 µM].

For `CCOC(=O)c1ccc(O)c(O)c1`, the “activity change, negative = cytotoxicity” value was -1.97% [at 35.3 µM].

For `C=C/C(C)=C/C/C=C(\C)CCC=C(C)C`, the “activity change, negative = cytotoxicity” value is -3.66%. As for `CCC(C)(C)OC`, the “activity change, negative = cytotoxicity” value is 2.07%. Same read-out and setting: the same measure for `Cc1ccccc1S`: 0.0215% [at 35.3 µM]; for `O=[N+]([O-])c1ccc(Nc2ccc(Nc3ccccc3)c(S(=O)(=O)O)c2)c([N+](=O)[O-])c1`: -0.662%.

`Clc1ccc(Nc2nnc(Cc3ccncc3)c3ccccc23)cc1`: the “activity change, negative = cytotoxicity” value is -20.5% [at 35.3 µM]. On the same count and under the same terms, the same measure for `O=C=Nc1cccc(C(F)(F)F)c1`: -3.9%; for `CCCCC(CC)CN` (stereo unspecified): 2.44%. The same measure, in the same setting: as for `OCCOCC#CCOCCO`, the figure is 1.99%. Still for that read-out and setting: as for `CC(C)(C)CC(=O)OCC(=O)[C@@]1(O)CC[C@H]2[C@@H]3CCC4=CC(=O)C=C[C@]4(C)[C@H]3[C@@H](O)C[C@@]21C`, the figure is -15.7% [at 35.3 µM]; as for `COc1ccc(OC(=O)N(CC(=O)O)Cc2ccc(OCCc3nc(-c4ccccc4)oc3C)cc2)cc1`, -10.1% [at 35.3 µM]; as for `O=C(O)C[C@H](NC(=O)OCc1ccccc1)C(=O)O`, -5.26%.

Take `CC(C)=CCC1C(=O)N(c2ccccc2)N(c2ccccc2)C1=O`: the “activity change, negative = cytotoxicity” value was 2.6% [at 35.3 µM].

In the case of `c1ccc2sc(SN(C3CCCCC3)C3CCCCC3)nc2c1`, the “activity change, negative = cytotoxicity” value is 3.14%.

For `Cc1ccc2c(Br)cc(Br)c(O)c2n1`, the “activity change, negative = cytotoxicity” value is 2.22% [at 35.3 µM]. On the same count and under the same terms, as for `COc1ccccc1N1CCN(CCCCNC(=O)c2ccc(-c3ccc(C(C)=O)cc3)cc2)CC1`, the figure is -15.4% [at 35.3 µM]; as for `CCC1NC(=O)c2cc(S(N)(=O)=O)c(Cl)cc2N1` (stereo unspecified), 1.06% [at 35.3 µM]. The same measure, in the same setting: the same measure for `CCOc1ccccc1O[C@H](c1ccccc1)[C@H]1CNCCO1`: -0.725% [at 35.3 µM]; for `C/C=C\C/C=C/CCCCCCCCOC(C)=O`: -11.6%. The same measure, in the same setting: the same measure for `COC(=O)CS`: -0.104%.

Another experiment in a line: qHTS RealTime-Glo MT Cell Viability Assay in HEK293 cells - 32 hour (AID 1224868). On activity change, negative = cytotoxic: top concentration of the series differs between compounds. To be noted: RealTime-Glo luminescence; series mostly up to 76.8 µM; activity change, negative = cytotoxic: at the top concentration. A digest of the protocol: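 HEK293 cells were seeded at 600 cells/well together with NanoLuc luciferase and cell-permeant prosubstrate, preincubated 5 h at 37 C/5% CO2, then given compound in DMSO by pintool. Luminescence from viable-cell prosubstrate reduction was read repeatedly over 40 h.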
As for `O=C(/C=C/c1ccc(O)c(O)c1)O[C@@H]1C[C@@](OC(=O)/C=C/c2ccc(O)c(O)c2)(C(=O)O)C[C@@H](O)[C@@H]1O`, the “activity change, negative = cytotoxic” value was 6.28% [at 35.3 µM]. The same measure, in the same setting: as for `CC(C)(c1ccccc1)c1ccccc1`, the figure is -13.5%; as for `CC1(C)S[C@@H]2[C@H](NC(=O)C(c3ccccc3)S(=O)(=O)O)C(=O)N2[C@H]1C(=O)O` (stereo partly specified), 1.37% [at 35.3 µM]. Regarding `CC[C@]1(O)C[C@H]2CN(CCc3c([nH]c4ccccc34)[C@@](C(=O)OC)(c3cc4c(cc3OC)N(C=O)[C@H]3[C@@](O)(C(=O)OC)[C@H](OC(C)=O)[C@]5(CC)C=CCN6CC[C@]43[C@@H]65)C2)C1`, the Potency was 0.0013 µM (active). For the molecule `CC(=O)Nc1ccc(C)cc1C`, the “activity change, negative = cytotoxic” value is -3.95%.

As to `NC(=O)c1ccncc1`, the “activity change, negative = cytotoxic” value is 4.86%. Same read-out and setting: the same measure for `O=C(Cn1ccnc1[N+](=O)[O-])NCCO`: 7.17% [at 35.3 µM]. Take `CC1CC(C)C(=O)C1=O` (stereo unspecified): the Potency was 13.8 µM (active). Turning to `CC(=O)c1cc2ccccc2s1`, the “activity change, negative = cytotoxic” value was 0.909% [at 35.3 µM]. Same read-out and setting: as for `Cc1cscn1`, the figure is 17.3%. Regarding `OCCN1CCN(CCCN2c3ccccc3Sc3ccc(Cl)cc32)CC1`, the Potency is 23.9 µM (active). Regarding `Brc1cc(Br)c(Oc2cc(Br)c(Br)cc2Br)cc1Br`, the “activity change, negative = cytotoxic” value was -4.64% [at 35.3 µM]. As to `CCCCCC[C@@H](O)C/C=C\CCCCCCCC(=O)O`, the “activity change, negative = cytotoxic” value was 13.9%. Same read-out and setting: as for `OC1(c2ccccc2)CCNCC1`, the figure is 5.17% [at 35.3 µM]. As for `CCOC(=O)c1ccc(O)c(O)c1`, the “activity change, negative = cytotoxic” value is -21.8% [at 35.3 µM].

Regarding `C=C/C(C)=C/C/C=C(\C)CCC=C(C)C`, the “activity change, negative = cytotoxic” value is -4.64%. With `CCC(C)(C)OC`, the “activity change, negative = cytotoxic” value is 10.2%. Consider `Cc1ccccc1S`, for which the “activity change, negative = cytotoxic” value was -11.1% [at 35.3 µM].

For `O=[N+]([O-])c1cc(C2CCCCC2)c(O)c([N+](=O)[O-])c1`, the Potency was 12.3 µM (active).

As to `O=[N+]([O-])c1ccc(Nc2ccc(Nc3ccccc3)c(S(=O)(=O)O)c2)c([N+](=O)[O-])c1`, the “activity change, negative = cytotoxic” value is 3.97%. For `Clc1ccc(Nc2nnc(Cc3ccncc3)c3ccccc23)cc1`, the Potency is 21.3 µM (active).

Take `CCCCC(CC)CN` (stereo unspecified): the “activity change, negative = cytotoxic” value is 6.39%.

As for `OCCOCC#CCOCCO`, the “activity change, negative = cytotoxic” value is 6.82%. Consider `CC(C)=CCC/C(C)=C/CC/C(C)=C/C(=O)OCC(=O)[C@@]1(O)CC[C@H]2[C@@H]3CCC4=CC(=O)C=C[C@]4(C)[C@H]3[C@@H](O)C[C@@]21C`, for which the Potency is 4.77 µM (active). For `CC(C)(C)CC(=O)OCC(=O)[C@@]1(O)CC[C@H]2[C@@H]3CCC4=CC(=O)C=C[C@]4(C)[C@H]3[C@@H](O)C[C@@]21C`, the Potency was 19 µM (active). Same read-out and setting: the same measure for `COc1ccccc1N1CCN(CC(O)COc2cccc3ccccc23)CC1` (stereo unspecified): 26.8 µM (active). For the molecule `COc1ccc(OC(=O)N(CC(=O)O)Cc2ccc(OCCc3nc(-c4ccccc4)oc3C)cc2)cc1`, the “activity change, negative = cytotoxic” value is -11.6% [at 35.3 µM]. On the same count and under the same terms, the same measure for `O=C(O)C[C@H](NC(=O)OCc1ccccc1)C(=O)O`: 0.135%; for `CC(C)=CCC1C(=O)N(c2ccccc2)N(c2ccccc2)C1=O`: 9.47% [at 35.3 µM]; for `c1ccc2sc(SN(C3CCCCC3)C3CCCCC3)nc2c1`: 4.51%. On to `COc1ccccc1N1CCN(CCCCNC(=O)c2ccc(-c3ccc(C(C)=O)cc3)cc2)CC1`, for which the Potency was 1.51 µM (active). In the case of `CCC1NC(=O)c2cc(S(N)(=O)=O)c(Cl)cc2N1` (stereo unspecified), the “activity change, negative = cytotoxic” value is 6.9% [at 35.3 µM]. Still for that read-out and setting: the same measure for `CCOc1ccccc1O[C@H](c1ccccc1)[C@H]1CNCCO1`: -0.325% [at 35.3 µM]; for `C/C=C\C/C=C/CCCCCCCCOC(C)=O`: -17%. With `COC(=O)CS`, the “activity change, negative = cytotoxic” value is 1.75%.
